# Measurements from PubChem BioAssay (NCI).
# The panel holds about 83,000 compounds, 20% with a hit somewhere; the sample as a whole holds those more often.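 Growth was measured after 48 h exposure to one concentration of compound in 96-well plates. Values under 10 count as active.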 Calls of active or inactive are those of the source.
# System: SF-268 CNS
# Experiment: NCI-60 one-dose screen, 48 h (100 = growth as untreated, 0 = no growth, -100 = all killed)
# Details: 10 µM unless noted
row,SMILES,growth
1,O=C(O)COc1ccc([N+](=O)[O-])cc1Cl,109% (inactive)
2,C=C[C@]1(C)C=C2C(=O)[C@@]3(O)OC[C@@]4(CCCC(C)(C)C43O)C2(O)C(O)C1 (some centres undefined),83.8% (inactive)
3,COC(=O)C(C(=O)OC)C(Br)C(Br)C(Br)c1ccccc1 (centres undefined),99.2% (inactive)
4,C=CCNCCC#N,112% (inactive)
5,O=C1C=C(OCC=C(C(F)(F)F)C(F)(F)F)c2ccccc2C1=O,0.611% (active)
6,N#CCc1ncc(-c2ccc(C(F)(F)F)cc2)c(NC2CCCCCC2)n1,30.5% [100 µM] (inactive)
7,C[C@]12CC[C@H]3[C@@H](CC[C@H]4C[C@@H](O)CC[C@@]43C)[C@@H]1CC(=O)C2,97.9% (inactive)
8,COC(=O)c1cc(=O)nc(N/N=C/c2ccccc2O)s1,88.1% (inactive)
9,[N-]=[N+]=Nc1ncc(-c2ccc(C(F)(F)F)cc2)c(NC2CCCCCC2)n1,38% [100 µM] (inactive)
10,NC(CSC(c1ccccc1)(c1ccccc1)c1ccccc1)C(=O)NCC(=O)O (centres undefined),67.3% (inactive)
11,COc1cc(-c2nc(/C=C3/C(=O)Nc4ccccc43)c3ccccn23)cc(OC)c1OC,47% (inactive)
12,COc1cc2cn3c4ccc(O)cc4[nH]c(=O)c3c2cc1OC,18.1% (inactive)
13,CCCCCCCCCCCCCCCCNC(=O)Nc1ccc(C)c(NC(=O)NCCCCCCCCCCCCCCCC)c1,114% (inactive)
14,O=C(c1ccccc1)c1ccccc1-c1ccccc1,45.4% (inactive)
15,CN1NC(c2ccccc2)NN(C)C1=O,102% (inactive)
16,COc1cc2c(c3c1c(=O)c1cccc(F)c1n3C)C=CC(C)(C)O2,102% (inactive)
17,NCCCOc1cc2ccccc2cc1C(=O)Nc1ccc(Cl)cc1OC(=O)c1cc2ccccc2cc1OCCCN,-80.5% (active)
18,O=C(/C=C/c1ccc(Cl)cc1)c1ccc(Cl)cc1,98.3% (inactive)
19,CC(=O)O.[In],103% (inactive)
20,COC(=O)[C@H](Cc1cn(C)cn1)NC(=O)[C@H](CC(=O)OCc1ccccc1)NC(=O)Nc1cc(C(F)(F)F)cc(C(F)(F)F)c1,-91.4% [100 µM] (active)

row,SMILES,growth
1,COc1cc([C@@H]2c3cc4c(cc3[C@H](O)[C@H]3COC[C@@H]23)OCO4)cc(OC)c1OC,80.9% (inactive)
2,COc1ccc(/C=C2\CCCC3=C2N=C2SC=NN2C3c2ccc(OC)c(OC)c2)cc1OC (centres undefined),41.6% (inactive)
3,CC(=O)CC(=O)OC/C=C(/C)CCC=C(C)C,106% (inactive)
4,CC(=O)Nc1ccc(S(=O)(=O)Cl)cc1,109% (inactive)
5,CC(CCN1CCN(CCC(C)CC(C)(C)C)C1CC(C)CC(C)(C)C)CC(C)(C)C (centres undefined),91.5% (inactive)
6,C=C(C)C(C(=O)OCC)(C(=O)OCC)C(C)C,112% (inactive)
7,CSCc1ncc(-c2ccc(C(F)(F)F)cc2)c(NC2CCCCCC2)n1,75.5% [25 µM] (inactive)
8,CCn1cnc(C[C@H](NC(=O)[C@@H](NC(=O)Nc2cc(C(F)(F)F)cc(C(F)(F)F)c2)C(C)C)C(=O)OC)c1,-68.4% [100 µM] (active)
9,O=Nc1ccc(O)c2ccccc12,10.5% (inactive)
10,COC(=O)c1c[n+]([O-])ccc1OC,116% (inactive)
11,CC#Cc1nc(Nc2cc(C)[nH]n2)c2ccccc2n1,-72.5% [100 µM] (active)
12,CC(Br)c1nc2ccccc2cc1C(N)=O (centres undefined),104% (inactive)
13,COC(=O)[C@H](Cc1cn(C)cn1)NC(=O)[C@@H](NC(=O)Nc1cc(C(F)(F)F)cc(C(F)(F)F)c1)C(C)(C)C,-90.4% [100 µM] (active)
14,CCCCCCC(C(=O)OCC)(C(=O)OCC)C1CCCCCC1,121% (inactive)
15,CCCCCCCCCCCCCCCCCCOP(=O)(O)O,109% (inactive)
16,CCC(C)CC(N)O (centres undefined),108% (inactive)
17,CN(C)CCOC(=O)C(C)(C)C,121% (inactive)
18,CNc1ccc(Nc2ccc(S(=O)(=O)O)cc2)c2c1C(=O)c1ccccc1C2=O,114% (inactive)
19,Cn1c2ccccc2c2ccccc21,103% (inactive)
20,NCCCOc1cc(Cl)ccc1NC(=O)c1cc2ccccc2cc1OCCCN,-73.6% (active)

# System: SF-295 CNS
# Experiment: as above
# Details: 10 µM unless noted
row,SMILES,growth
1,C=C[C@]1(C)C=C2C(=O)[C@@]3(O)OC[C@@]4(CCCC(C)(C)C43O)C2(O)C(O)C1 (some centres undefined),113% (inactive)
2,COC(=O)c1cc(=O)nc(N/N=C/c2ccccc2O)s1,81.4% (inactive)
3,[N-]=[N+]=Nc1ncc(-c2ccc(C(F)(F)F)cc2)c(NC2CCCCCC2)n1,-19.7% [100 µM] (active)
4,COc1cc(-c2nc(/C=C3/C(=O)Nc4ccccc43)c3ccccn23)cc(OC)c1OC,92% (inactive)
5,COc1cc2cn3c4ccc(O)cc4[nH]c(=O)c3c2cc1OC,-11% (active)
6,CCCCCCCCCCCCCCCCNC(=O)Nc1ccc(C)c(NC(=O)NCCCCCCCCCCCCCCCC)c1,114% (inactive)
7,O=C(c1ccccc1)c1ccccc1-c1ccccc1,17.1% (inactive)
8,CN1NC(c2ccccc2)NN(C)C1=O,83.5% (inactive)
9,COc1cc2c(c3c1c(=O)c1cccc(F)c1n3C)C=CC(C)(C)O2,91.8% (inactive)
10,NCCCOc1cc2ccccc2cc1C(=O)Nc1ccc(Cl)cc1OC(=O)c1cc2ccccc2cc1OCCCN,-76.2% (active)
11,COc1cc([C@@H]2c3cc4c(cc3[C@H](O)[C@H]3COC[C@@H]23)OCO4)cc(OC)c1OC,56.3% (inactive)
12,COc1ccc(/C=C2\CCCC3=C2N=C2SC=NN2C3c2ccc(OC)c(OC)c2)cc1OC (centres undefined),46.1% (inactive)
13,CC(CCN1CCN(CCC(C)CC(C)(C)C)C1CC(C)CC(C)(C)C)CC(C)(C)C (centres undefined),114% (inactive)
14,O=Nc1ccc(O)c2ccccc12,62.9% (inactive)
15,COC(=O)c1c[n+]([O-])ccc1OC,88.1% (inactive)
16,CCCCCCC(C(=O)OCC)(C(=O)OCC)C1CCCCCC1,105% (inactive)
17,CCC(C)CC(N)O (centres undefined),99.4% (inactive)
18,CN(C)CCOC(=O)C(C)(C)C,108% (inactive)
19,NCCCOc1cc(Cl)ccc1NC(=O)c1cc2ccccc2cc1OCCCN,-62% (active)
